Source: PubChem BioAssay (NCI)
This is part of a sample that, as a whole, favours compounds with a hit. Of some 83,000 tested, about 20% had one in any assay.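 Cells were grown in 96-well plates and exposed to the test compound at a single concentration for 48 hours; results are reported as percent growth, with values below 10 considered active.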

Assays:
Experiment in all cases: NCI-60 one-dose screen, 48 h (100 = growth as untreated, 0 = no growth, -100 = all killed)
DU-145 prostate = conditions: 10 µM unless noted
K-562 leukemia = conditions: 10 µM unless noted
MDA-MB-231 breast = conditions: 10 µM unless noted
RXF 393 renal = conditions: 10 µM unless noted
SF-268 CNS = conditions: 10 µM unless noted
SF-295 CNS = conditions: 10 µM unless noted
SF-539 CNS = conditions: 10 µM unless noted
UACC-257 melanoma = conditions: 10 µM unless noted
M14 melanoma = conditions: 10 µM unless noted
HCT-15 colon = conditions: 10 µM unless noted
HT29 colon = conditions: 10 µM unless noted
SNB-75 CNS = conditions: 10 µM unless noted
SNB-19 CNS = conditions: 10 µM unless noted
U251 CNS = conditions: 10 µM unless noted
PC-3 prostate = conditions: 10 µM unless noted
SK-MEL-5 melanoma = conditions: 10 µM unless noted
UACC-62 melanoma = conditions: 10 µM unless noted
LOX IMVI melanoma = conditions: 10 µM
SK-MEL-28 melanoma = conditions: 10 µM unless noted
MALME-3M melanoma = conditions: 10 µM unless noted

Measured: growth

COc1cccc(C(=O)NNC(=O)c2cccc3ccccc23)c1
inactive: DU-145 prostate 117% | K-562 leukemia 98.4% | MDA-MB-231 breast 110% | RXF 393 renal 115% | SF-268 CNS 110% | SF-295 CNS 124% | SF-539 CNS 114% | UACC-257 melanoma 109% | M14 melanoma 107% | HCT-15 colon 100% | HT29 colon 98.2% | SNB-75 CNS 98.7% | SNB-19 CNS 110% | U251 CNS 102% | PC-3 prostate 106% | SK-MEL-5 melanoma 107% | UACC-62 melanoma 128% | LOX IMVI melanoma 98.5% | SK-MEL-28 melanoma 117%

COc1cccc(N=CNc2cccc(OC)c2)c1
inactive: DU-145 prostate 107% | K-562 leukemia 66% | MDA-MB-231 breast 91.9% | RXF 393 renal 105% | SF-268 CNS 105% | SF-295 CNS 112% | SF-539 CNS 98.3% | UACC-257 melanoma 106% | M14 melanoma 104% | HCT-15 colon 85.2% | HT29 colon 99.6% | SNB-75 CNS 90.8% | SNB-19 CNS 103% | U251 CNS 95.9% | PC-3 prostate 84.2% | SK-MEL-5 melanoma 99% | UACC-62 melanoma 56.4% | SK-MEL-28 melanoma 106%

Cc1ccc(C(C)C)c(OCC(=O)O)c1
inactive: DU-145 prostate 121% | K-562 leukemia 108% | MDA-MB-231 breast 107% | RXF 393 renal 114% | SF-268 CNS 97.5% | SF-295 CNS 101% | SF-539 CNS 103% | UACC-257 melanoma 88.3% | M14 melanoma 108% | HCT-15 colon 101% | HT29 colon 109% | SNB-75 CNS 99.3% | SNB-19 CNS 104% | U251 CNS 96.1% | PC-3 prostate 98.7% | SK-MEL-5 melanoma 100% | UACC-62 melanoma 100% | LOX IMVI melanoma 102% | SK-MEL-28 melanoma 106%

Nc1ncnc2c1ncn2C1OC(CO)C2OC21 (configuration not stated)
inactive: DU-145 prostate 113% | K-562 leukemia 104% | MDA-MB-231 breast 112% | RXF 393 renal 103% | SF-268 CNS 104% | SF-295 CNS 106% | SF-539 CNS 110% | UACC-257 melanoma 98.6% | M14 melanoma 102% | HCT-15 colon 108% | HT29 colon 101% | SNB-75 CNS 106% | SNB-19 CNS 118% | U251 CNS 95.7% | PC-3 prostate 95.8% | SK-MEL-5 melanoma 101% | UACC-62 melanoma 100% | LOX IMVI melanoma 99.2% | SK-MEL-28 melanoma 111%

CCOc1ccncc1[N+](=O)[O-]
inactive: DU-145 prostate 108% | K-562 leukemia 100% | MDA-MB-231 breast 114% | RXF 393 renal 113% | SF-268 CNS 103% | SF-295 CNS 108% | SF-539 CNS 108% | UACC-257 melanoma 95.2% | M14 melanoma 106% | HCT-15 colon 110% | HT29 colon 107% | SNB-75 CNS 101% | SNB-19 CNS 125% | U251 CNS 96.9% | PC-3 prostate 106% | SK-MEL-5 melanoma 106% | UACC-62 melanoma 100% | LOX IMVI melanoma 99.6% | SK-MEL-28 melanoma 102%

COc1cc(OC)c(NC(=O)C(Sc2nc(C)cc(C)c2C#N)c2ccccc2)cc1Cl (configuration not stated)
inactive: DU-145 prostate 102% | K-562 leukemia 105% | MDA-MB-231 breast 106% | RXF 393 renal 73.5% | SF-268 CNS 85.9% | SF-539 CNS 83.8% | UACC-257 melanoma 114% | M14 melanoma 97.1% | HCT-15 colon 97.7% | HT29 colon 107% | SNB-75 CNS 27.4% | SNB-19 CNS 94.1% | U251 CNS 87.3% | PC-3 prostate 102% | SK-MEL-5 melanoma 102% | UACC-62 melanoma 94.6% | LOX IMVI melanoma 89.6% | SK-MEL-28 melanoma 105%

COc1ccc2c(ccc[n+]2C)c1
inactive: DU-145 prostate 126% | MALME-3M melanoma 110% | MDA-MB-231 breast 101% | RXF 393 renal 136% | SF-268 CNS 125% | SF-295 CNS 114% | SF-539 CNS 101% | UACC-257 melanoma 98.2% | M14 melanoma 108% | HCT-15 colon 93.5% | HT29 colon 93% | SNB-75 CNS 78.3% | SNB-19 CNS 101% | U251 CNS 96.7% | PC-3 prostate 119% | SK-MEL-5 melanoma 103% | UACC-62 melanoma 95.5% | LOX IMVI melanoma 105% | SK-MEL-28 melanoma 111%

CSCC[C@@H]1C(=O)N(C)[C@H](C(C)(C)C)N1C(=O)c1ccccc1
inactive: DU-145 prostate 106% | K-562 leukemia 114% | MDA-MB-231 breast 111% | RXF 393 renal 111% | SF-268 CNS 94.8% | SF-295 CNS 108% | SF-539 CNS 107% | UACC-257 melanoma 100% | M14 melanoma 105% | HCT-15 colon 113% | HT29 colon 116% | SNB-75 CNS 85.2% | SNB-19 CNS 114% | U251 CNS 99.3% | PC-3 prostate 104% | SK-MEL-5 melanoma 106% | UACC-62 melanoma 101% | LOX IMVI melanoma 95.4% | SK-MEL-28 melanoma 107%

CC(O)C(F)(F)C(F)(F)C(F)(F)F (configuration not stated)
inactive: DU-145 prostate 119% | K-562 leukemia 111% | MDA-MB-231 breast 118% | RXF 393 renal 103% | SF-268 CNS 115% | SF-539 CNS 96.6% | UACC-257 melanoma 107% | HCT-15 colon 88.2% | HT29 colon 99.9% | SNB-75 CNS 103% | SNB-19 CNS 112% | U251 CNS 103% | PC-3 prostate 110% | SK-MEL-5 melanoma 101% | UACC-62 melanoma 115% | LOX IMVI melanoma 107% | SK-MEL-28 melanoma 108%
